Results: the supplement of paper PMC8726507
Values without a mark were called inactive.

Tested on: Plasmodium falciparum NF54-HGL (transmission to Anopheles stephensi)
Assay: percentage of barcode signal found in uninfected mosquitoes (transmission-blocking activity); higher = stronger blocking of transmission to mosquito, active = 80 or more
Conditions: gametocyte preincubation time 24 h, readout time post-feed 8 days
Protocol: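 The mixture was fed to Anopheles stephensi in 96-well plates as blood meals tagged with DNA-barcoded Asaia bacteria. Eight days later, mosquitoes were classed infected or uninfected by luminescence (mean + 5 SD of unfed controls). Barcodes were quantified by Luminex MagPlex-TAG in the pooled uninfected and infected Asaia cultures, background-corrected, and the score is % of barcode signal in uninfected mosquitoes = 100*Iu/(Iu+Ii).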

## Cc1cnc(N2CCN[C@@H](Cc3ccccc3)C2)nc1Oc1ccc(-n2ccnc2)cc1
20 µM
  percentage of barcode signal found in uninfected mosquitoes: 87% (active)

## O=C(Nc1ccccc1)c1ccc(-c2cc3ccncc3cc2OC2CCNCC2)s1
20 µM
  percentage of barcode signal found in uninfected mosquitoes: 82.7% (active)

## CC(C)(C)n1nc(Cc2ccc(F)c(Cl)c2)c2c(N)ncnc21
20 µM
  percentage of barcode signal found in uninfected mosquitoes: 10.3%

## CC(=O)NCC1CN(c2ccc(-c3ccc(CO)cc3)c(F)c2)C(=O)O1 (stereo unspecified)
20 µM
  percentage of barcode signal found in uninfected mosquitoes: 30.3%

## CC(C)(CN)c1nc(-c2ccc(Cl)c(O)c2)c(-c2ccnc(N)n2)[nH]1
20 µM
  percentage of barcode signal found in uninfected mosquitoes: 80.9% (active)

## COc1ccc(-c2onc(C(F)(F)F)c2-c2ccc(Cl)cc2)c(O)c1
10 µM
  percentage of barcode signal found in uninfected mosquitoes: 25.2%

## CC(C)(C)C(=O)N(CCCCCCN1C[C@H](O)[C@@H](O)[C@H](O)[C@H]1CO)C1CCCCCC1
20 µM
  percentage of barcode signal found in uninfected mosquitoes: 17%

## c1ccc(Oc2ccc(-c3cncc(-c4ccc5[nH]ccc5c4)n3)cc2)cc1
20 µM
  percentage of barcode signal found in uninfected mosquitoes: 29%

## COc1ccc(C2CC(c3cccs3)=NN2C(=O)c2ccco2)cc1OC (stereo unspecified)
10 µM
  percentage of barcode signal found in uninfected mosquitoes: 57.1%

## Cc1nc(-c2ccccn2)nc(N(C)CCc2ccccc2)c1Cl
20 µM
  percentage of barcode signal found in uninfected mosquitoes: 92% (active)

## Nc1nccc2ccc(-c3ccc4nccn4c3)cc12
10 µM
  percentage of barcode signal found in uninfected mosquitoes: 92.9% (active)

## CCOc1ccc(OCC(=O)Nc2cc(C)cc(C)c2)cc1
20 µM
  percentage of barcode signal found in uninfected mosquitoes: 17.5%

## COc1ccccc1C(C)NCC(=O)Nc1cc(C(F)(F)F)ccc1Cl (stereo unspecified)
10 µM
  percentage of barcode signal found in uninfected mosquitoes: 11.8%

## Nc1ccc(C(=O)Nc2ccc(-c3nc4ccccc4o3)cc2)cc1
20 µM
  percentage of barcode signal found in uninfected mosquitoes: -0.842%

## CC(C)C(Oc1cccc2ccccc12)C(=O)O (stereo unspecified)
20 µM
  percentage of barcode signal found in uninfected mosquitoes: 20%

## Nc1ncnc2c1ncn2[C@@H]1O[C@H](COS(=O)(=O)NC(=O)c2ccccc2O)[C@@H](O)[C@H]1O
10 µM
  percentage of barcode signal found in uninfected mosquitoes: -0.124%
